Here are results for nine compounds from PubChem BioAssay (Tox21).

Values without a mark were called inactive. Inconclusive results are not listed. Active and inactive are the calls of the source. Unless noted, the call rests on the fitted dose curve; in most records, active means well fitted curve in the direction sought with a large enough effect in the repeat runs; inconclusive means weak or mixed curves; inactive means no such curve, though single readings can be large; an effect the other way counts as inactive or inconclusive.

A short description of assay [1]: qHTS assay to identify small molecule agonists of the estrogen receptor alpha (ER-alpha) signaling pathway in the presence of an antagonist - cell viability counter screen (AID 1259386).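 Further: cells exposed to compounds for 22 h at 37 °C before the viability read; nearly all actives have a fitted effect of over 30% in size.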 Further: potency means the concentration at half of the fitted maximal effect. An outline of the steps:
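Steps: 5-day stripped-FBS culture; seed and incubate 24hr; add ICI-182,780 (10.0nM final); pin 15-point compound titration; incubate 22hr at 37C; add CellTiter-Fluor at 21hr; read fluorescence.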
(In qHTS, concentration-response curves come from the screen itself.)

The target in assay [2] is Progesterone receptor (Homo sapiens) (UniProt P06401). Description: qHTS assay to identify small molecule agonists of the progesterone receptor (PR) signaling pathway (AID 1346784; calls by dose curve; further: nearly all actives have a fitted effect of over 30% in size). An outline of the steps:
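Seed PR-UAS-bla HEK 293T cells (2% charcoal-stripped FBS), incubate 6 hr at 37C; add compounds in DMSO, 16 hr at 37C; add LiveBLAzer B/G substrate, 2 hr RT; read fluorescence intensity.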

For assay [3] the target is unchanged. Description: qHTS assay to identify small molecule antagonists of the progesterone receptor (PR) signaling pathway (AID 1346795; active means well fitted inhibition curve with a large enough effect in the signal ratio in the repeat runs, not every such curve was filed as active; the % refers to the signal ratio; further: potency means the concentration at half of the fitted maximal effect). An outline of the steps: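 Screening used a GripTite HEK293T line with PR-responsive UAS-beta-lactamase. Cells were challenged with compound in the presence of 1 nM R5020 final for 16 hr at 37C; B/G FRET substrate, 2 hr room temperature, fluorescence.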

Assay [4] is described as follows: qHTS assay to identify small molecule antagonists of the progesterone receptor (PR) signaling pathway - cell viability counter screen (AID 1346798). Further: nearly all actives have a fitted effect of over 50% in size. Further: potency means the concentration at half of the fitted maximal effect. The essentials:
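Measures cytotoxicity in parallel with the PR antagonist reporter read: HEK293T PR-UAS-bla cells get compound and R5020 for 16 hr, and remaining viable cells are quantified by CellTiter-Glo luminescence.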

Assay [5] in a line: qHTS assay to identify small molecule agonists of the progesterone receptor (PR) signaling pathway - cell viability counter screen (AID 1346799; calls by dose curve; further: nearly all actives have a fitted effect of over 45% in size; further: potency means the concentration at half of the fitted maximal effect). An outline of the steps: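 Using the same plates as the PR reporter screen, HEK293T PR-UAS-bla cells received compounds for 16 hr at 37C and were then lysed with CellTiter-Glo; luminescence was read 30 min later at room temperature.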

Assay [6] is described as follows: qHTS assay to identify small molecule antagonists of the TGF-beta/Smad signaling pathway - cell viability counter screen (AID 1346824). Further: nearly all actives have a fitted effect of over 50% in size. The essentials: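 Cytotoxicity counter-screen run in the same wells as the beta-lactamase Smad reporter read: CellTiter-Glo luminescence after 30 min at room temperature. HEK 293T SBE-bla cells had 5 hr compound exposure at 37 C with TGF-beta1 (0.25 ng/mL stock).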

A short description of assay [7]: qHTS assay to identify small molecule agonists of the TGF-beta/Smad signaling pathway - cell viability counter screen (AID 1346829). Further: top concentration of the series differs between compounds; nearly all actives have a fitted effect of over 45% in size. The essentials:
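Here the cytotoxicity of library compounds is measured in SBE-bla HEK 293T cells treated for 5 hr, using CellTiter-Glo added to wells already read for the beta-lactamase reporter.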

Assay [8] in a line: qHTS assay to identify small molecule agonists of the TGF-beta/Smad signaling pathway (AID 1346859; active means well fitted activation curve with a large enough effect in the signal ratio in the repeat runs, not every such curve was filed as active; the % refers to the signal ratio; further: series mostly up to about 77 µM). An outline of the steps: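 Beta-lactamase reporter activity downstream of Smad binding elements was measured in stably transfected HEK 293T cells; compounds were incubated for 5 hr, substrate for 2 hr at room temperature.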
The nature of assay [9]: Human pregnane X receptor (PXR) small molecule agonists, qHTS cell viability counter screen (AID 1346977). Further: nearly all actives have a fitted effect of over 50% in size. Further: potency means the concentration at half of the fitted maximal effect. An outline of the steps: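 After a 5hr pre-incubation, PXR-Luc HepG2 cells received compounds plus positive control in DMSO and were kept 24hr at 37C. Cell viability was quantified by fluorescence from CellTiter-Fluor added for the final hour.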
Assay [10] can be described thus: Caspase-3/7 induction in HepG2 cells by small molecules, qHTS assay (AID 1346978). Further: nearly all actives have a fitted effect of over 15% in size. The essentials:
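Caspase-3/7 induction was measured by Caspase-Glo 3/7 luminescence (30 min, room temperature) after a 17 hr compound exposure of wild-type HepG2 cells seeded at 2,000 per well and pre-incubated 5 hr.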

Assay [11] is described as follows: Caspase-3/7 induction in CHO-K1 cells by small molecules, qHTS cell viability counter screen (AID 1346979). Further: nearly all actives have a fitted effect of over 35% in size. The essentials: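 Multiplexed with Caspase-Glo 3/7 in CHO-K1 cells, this counter screen added CellTiter-Fluor after 16hr of compound exposure and recorded fluorescence 1hr later.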
The nature of assay [12]: Caspase-3/7 induction in CHO-K1 cells by small molecules, qHTS assay (AID 1346980). Further: nearly all actives have a fitted effect of over 15% in size. The essentials:
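Luminescent Caspase-Glo 3/7 read (30min, room temperature) quantified apoptosis induction. Cells were wild-type CHO-K1, treated with compound for 17hr at 37 C and 5% CO2.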

The nature of assay [13]: Caspase-3/7 induction in HepG2 cells by small molecules, qHTS cell viability counter screen (AID 1346981). Further: series mostly up to about 92 µM; nearly all actives have a fitted effect of over 30% in size. An outline of the steps:
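The parent HepG2 line is plated at 2,000 cells per well and rested 5 hr before compound pinning from DMSO stocks. Following a 16-hr treatment at 37 C, a fluorogenic live-cell substrate (CellTiter-Fluor) reports viability after 1 hr.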

For assay [14], the target named is Nuclear receptor subfamily 1 group I member 2 (Homo sapiens) (UniProt O75469). Kind of assay: Human pregnane X receptor (PXR) small molecule agonists, qHTS assay (AID 1346982). Further: nearly all actives have a fitted effect of over 35% in size. Further: potency means the concentration at half of the fitted maximal effect. An outline of the steps:
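After plating in 5% charcoal-stripped FBS and a 5 hr rest, PXR-Luc HepG2 cells received compounds in DMSO. Following 24 hr at 37 C, ONE-Glo was added and light output read.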

Assay [15] deals with Cytochrome P450 2D6 (Homo sapiens) (UniProt P10635). Kind of assay: Cytochrome P450 Family 2 Subfamily D Member 6 (CYP2D6) small molecule antagonists: luciferase reporter qHTS assay (AID 1671196). Further: nearly all actives have a fitted effect of over 50% in size. Further: potency means the concentration at half of the fitted maximal effect. An outline of the steps: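 Quantitative HTS of Tox21 chemicals against CYP2D6 using a luminescent proluciferin substrate. After NADPH addition, 1 h room-temperature reaction; luminescence recorded 20 min post detection reagent.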
Chain of Cytochrome P450 2D6 (Homo sapiens) (P10635 whole entry, looked up): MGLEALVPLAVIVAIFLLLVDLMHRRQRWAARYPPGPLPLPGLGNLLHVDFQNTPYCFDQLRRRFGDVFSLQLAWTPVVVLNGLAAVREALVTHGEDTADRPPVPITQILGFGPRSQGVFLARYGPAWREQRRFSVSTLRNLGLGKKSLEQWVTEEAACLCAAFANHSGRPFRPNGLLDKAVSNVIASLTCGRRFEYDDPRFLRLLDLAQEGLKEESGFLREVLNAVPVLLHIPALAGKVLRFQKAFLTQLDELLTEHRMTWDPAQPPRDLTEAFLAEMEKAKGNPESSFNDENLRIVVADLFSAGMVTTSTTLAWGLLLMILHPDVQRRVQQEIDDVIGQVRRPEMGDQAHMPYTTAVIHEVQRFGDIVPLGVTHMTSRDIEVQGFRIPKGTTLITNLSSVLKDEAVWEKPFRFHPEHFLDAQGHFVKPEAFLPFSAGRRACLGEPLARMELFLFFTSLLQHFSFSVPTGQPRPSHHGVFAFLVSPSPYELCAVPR

For assay [16], the target named is Thyrotropin-releasing hormone receptor (Homo sapiens) (UniProt P34981). Kind of assay: qHTS assay to identify small molecule antagonists of the thyrotropin-releasing hormone receptor (TRHR) signaling pathway (AID 1346877; active means well fitted inhibition curve with a large enough effect in the repeat runs, not every such curve was filed as active; further: series mostly up to about 51 µM). An outline of the steps:
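Human TRHR in HEK293 cells; inhibition of the intracellular calcium rise triggered by 1 nM TRH was followed by fluorescence over 3 min. Compounds were run at 15 concentrations, three replicates each.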

Assay [17] has the same target. Kind of assay: qHTS assay to identify small molecule agonists of the thyrotropin-releasing hormone receptor (TRHR) signaling pathway (AID 1346891; calls by dose curve;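 further: HEK293 cells expressing TRHR with calcium dye readout; series mostly up to about 58 µM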). The essentials: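 Overnight-plated (18 h, 37 °C, 5% CO2) TRHR-Hek293 cells; 2 h calcium dye at 37 °C; compound in DMSO; 3-min kinetic fluorescence read.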
Assay [18] has as its target Nuclear receptor subfamily 1 group I member 2 (Homo sapiens) (UniProt O75469). Description: CYP3A4 induction through human pregnane X receptor (PXR) by small molecules, qHTS assay (AID 1346984). Further: nearly all actives have a fitted effect of over 40% in size. Further: potency means the concentration at half of the fitted maximal effect. An outline of the steps:
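Human PXR activation is tracked via CYP3A4 promoter-luciferase in DPX-2 (HepG2) cells. Compounds treat cells for 24hr at 37C, and luminescence is read after One-Glo.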

For assay [19] the target is unchanged. Kind of assay: Human pregnane X receptor (PXR) activation by small molecules, qHTS assay (AID 1346985). Further: nearly all actives have a fitted effect of over 40% in size. The essentials: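 DPX-2 cells (HepG2 co-transfected with a PXR response element and a CYP3A4-promoter luciferase construct) were seeded at 2,000 per well, rested 5 hr at 37C, then exposed to DMSO-dissolved compounds for 24 hr. Activation was read as luciferase luminescence.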

The target of assay [20] is Nuclear receptor subfamily 1 group I member 2 (Rattus norvegicus) (UniProt Q9R1A7). Description: Rat pregnane X receptor (rPXR) activation by small molecules, qHTS assay (AID 1346983). Further: potency means the concentration at half of the fitted maximal effect; nearly all actives have a fitted effect of over 20% in size. The settings on record: rPXR luciferase reporter cells, One-Glo luminescence, 24 h; max activation: stronger effect = higher value. The essentials:
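Luminescent readout (One-Glo luciferase, 30 min room temperature) followed 24 hr compound treatment at 37 C of rPXR cells plated 2,000 per well and preincubated 5hr; qHTS format with compounds delivered in DMSO.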

Chain of Progesterone receptor (Homo sapiens) (P06401 whole entry, looked up): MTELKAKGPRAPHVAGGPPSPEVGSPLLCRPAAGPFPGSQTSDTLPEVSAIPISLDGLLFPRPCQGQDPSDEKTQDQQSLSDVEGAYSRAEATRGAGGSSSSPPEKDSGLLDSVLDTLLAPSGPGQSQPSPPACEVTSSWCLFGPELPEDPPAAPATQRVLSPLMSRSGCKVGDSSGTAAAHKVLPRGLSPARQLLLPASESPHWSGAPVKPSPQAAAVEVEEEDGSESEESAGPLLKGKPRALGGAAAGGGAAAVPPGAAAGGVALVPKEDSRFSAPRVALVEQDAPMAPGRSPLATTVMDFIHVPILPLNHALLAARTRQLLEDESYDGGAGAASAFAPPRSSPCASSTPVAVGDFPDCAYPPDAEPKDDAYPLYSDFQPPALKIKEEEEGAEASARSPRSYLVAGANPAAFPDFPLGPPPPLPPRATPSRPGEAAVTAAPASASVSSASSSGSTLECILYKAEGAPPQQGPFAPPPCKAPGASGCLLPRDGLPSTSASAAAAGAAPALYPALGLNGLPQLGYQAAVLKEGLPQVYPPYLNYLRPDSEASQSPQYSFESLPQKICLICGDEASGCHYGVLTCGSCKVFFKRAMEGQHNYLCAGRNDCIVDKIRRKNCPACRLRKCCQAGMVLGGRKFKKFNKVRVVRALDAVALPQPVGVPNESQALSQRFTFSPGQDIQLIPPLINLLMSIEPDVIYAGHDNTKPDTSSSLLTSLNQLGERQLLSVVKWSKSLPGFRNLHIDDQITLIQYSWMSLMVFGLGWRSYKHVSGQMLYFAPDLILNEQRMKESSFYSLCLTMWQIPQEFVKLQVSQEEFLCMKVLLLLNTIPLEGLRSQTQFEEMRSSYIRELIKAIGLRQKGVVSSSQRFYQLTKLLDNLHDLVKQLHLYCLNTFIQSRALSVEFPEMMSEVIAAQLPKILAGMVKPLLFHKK
Chain of Thyrotropin-releasing hormone receptor (Homo sapiens) (P34981 whole entry, looked up): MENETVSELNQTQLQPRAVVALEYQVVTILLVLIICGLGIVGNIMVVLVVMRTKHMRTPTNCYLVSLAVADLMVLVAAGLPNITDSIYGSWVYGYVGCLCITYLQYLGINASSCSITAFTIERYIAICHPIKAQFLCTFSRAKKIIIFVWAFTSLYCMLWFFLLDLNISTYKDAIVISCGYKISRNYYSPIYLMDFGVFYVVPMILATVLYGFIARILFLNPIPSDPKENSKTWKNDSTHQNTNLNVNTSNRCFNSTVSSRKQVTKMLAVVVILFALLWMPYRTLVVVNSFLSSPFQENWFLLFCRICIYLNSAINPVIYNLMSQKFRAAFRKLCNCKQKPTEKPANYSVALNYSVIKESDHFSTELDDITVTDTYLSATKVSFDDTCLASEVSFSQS
Chain of Nuclear receptor subfamily 1 group I member 2 (Homo sapiens) (O75469 whole entry, looked up): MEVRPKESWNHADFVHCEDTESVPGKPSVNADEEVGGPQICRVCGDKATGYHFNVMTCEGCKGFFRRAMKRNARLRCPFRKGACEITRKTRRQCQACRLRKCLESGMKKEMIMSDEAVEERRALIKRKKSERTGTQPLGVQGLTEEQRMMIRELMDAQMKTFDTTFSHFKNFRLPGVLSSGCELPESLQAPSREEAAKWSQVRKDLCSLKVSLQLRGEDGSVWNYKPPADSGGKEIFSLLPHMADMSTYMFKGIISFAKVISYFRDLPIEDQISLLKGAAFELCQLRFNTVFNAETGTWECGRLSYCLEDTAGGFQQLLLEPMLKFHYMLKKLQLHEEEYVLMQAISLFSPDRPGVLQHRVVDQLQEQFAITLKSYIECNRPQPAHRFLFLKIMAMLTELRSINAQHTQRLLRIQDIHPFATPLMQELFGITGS
Chain of Nuclear receptor subfamily 1 group I member 2 (Rattus norvegicus) (Q9R1A7 whole entry, looked up): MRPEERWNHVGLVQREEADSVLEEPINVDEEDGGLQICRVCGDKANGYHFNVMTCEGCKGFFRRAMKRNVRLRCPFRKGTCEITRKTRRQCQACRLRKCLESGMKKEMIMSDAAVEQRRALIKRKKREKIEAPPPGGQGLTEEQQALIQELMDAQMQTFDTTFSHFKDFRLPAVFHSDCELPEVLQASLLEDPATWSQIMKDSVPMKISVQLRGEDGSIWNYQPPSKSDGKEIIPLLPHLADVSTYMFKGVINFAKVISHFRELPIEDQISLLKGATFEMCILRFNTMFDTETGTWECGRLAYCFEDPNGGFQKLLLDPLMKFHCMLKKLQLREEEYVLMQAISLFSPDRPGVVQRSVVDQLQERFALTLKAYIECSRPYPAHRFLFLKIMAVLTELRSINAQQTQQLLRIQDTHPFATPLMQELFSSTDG

On to `CCCCCC#CC(=O)OC`, for which the Potency entry in assay [1], in assay [2], in [3], in assay [4], in assay [5] and in [6] was “inactive” in each case. Besides, the Potency result in assay [7], in [8], in assay [9], in [10], in assay [11] and in assay [12] was “inactive” in each case. In addition, the Potency result in assay [13], in assay [14] and in assay [15] was “inactive” each time.

On to `NCCNCCO`, for which the Potency result in assay [1], in assay [2], in assay [3], in assay [4], in [5] and in assay [6] was “inactive” in each case. In addition, the Potency result in [7], in [17], in assay [9], in assay [10], in assay [11] and in assay [12] was “inactive” each time. For the same compound, the Potency entry in assay [13] and in assay [14] was “inactive” in each case. The result in assay [16] was inactive. Also, the Potency in [15] is 28.6 µM (active).

Take `Cc1ccccc1S`: the Potency entry in [1], in [2], in assay [3], in [4], in [5] and in assay [6] was “inactive” throughout. For the same compound, the Potency result in [7], in assay [17], in assay [9], in [10], in assay [11] and in assay [13] was “inactive” each time. The outcome in [16] was inactive. In assay [15], the Potency was 28.5 µM (active).

With `Oc1cccc(O)c1O`, the values for the Potency in assay [1] and in assay [14] were 68 µM (active) and 60.6 µM (active), respectively. The Potency entry in assay [2], in assay [3], in [4], in [5], in [6] and in assay [7] was “inactive” throughout. Also, the Potency result in assay [8], in assay [17], in [10], in assay [12], in assay [18] and in [19] was “inactive” in each case. For the same compound, the outcome in assay [16] was inactive.

Consider `CC(C)=CCC1C(=O)N(c2ccccc2)N(c2ccccc2)C1=O`, for which the Potency result in assay [1], in [2], in [3], in assay [4], in assay [5] and in [6] was “inactive” in each case. The Potency entry in assay [7], in assay [8], in [17], in assay [9], in [10] and in assay [12] was “inactive” throughout. Moreover, the Potency result in [13] and in assay [15] was “inactive” in each case. Besides, the compound was classed as inactive in [16]. The Potency in assay [14] is 29.8 µM (active); in assay [20] it was 28.2 µM (active); in [18] it was 5.01 µM (active).

`c1csc(SSc2cccs2)c1`: the Potency entry in [1], in [2], in assay [6], in [7], in assay [8] and in assay [10] was “inactive” each time. Also, in assay [13], the Potency result was “inactive”. In addition, the Potency was 8.63 µM (active) in [3]; 9.69 µM (active) in assay [4]; 9.69 µM (active) in assay [5]; 27.3 µM (active) in assay [9]; 9.69 µM (active) in assay [14].

Take `CCC(C)COC(C)=O` (stereo unspecified): the Potency entry in assay [1], in assay [2], in [3], in assay [4], in [5] and in assay [6] was “inactive” in each case. Moreover, the Potency result in assay [7], in [8], in [9], in assay [10], in [11] and in [13] was “inactive” in each case. The Potency result in [14] and in assay [15] was “inactive” each time.

For `CC(=O)c1cc2ccccc2s1`, the Potency entry in assay [1], in assay [2], in [3], in assay [4], in [5] and in assay [6] was “inactive” each time. Also, the Potency result in assay [7], in [8], in assay [9], in assay [10], in assay [12] and in assay [14] was “inactive” each time.

With `Clc1cc(Cl)nc(Cl)n1`, the Potency entry in assay [1], in assay [2], in assay [3], in [4], in assay [5] and in assay [6] was “inactive” throughout. Also, the Potency entry in [7], in assay [17], in assay [9], in [10], in [11] and in assay [12] was “inactive” each time. Moreover, the Potency entry in assay [13] and in assay [14] was “inactive” throughout. For the same compound, the call in assay [16] was inactive.
